# Legend:
# Experiment in all cases: DAPPL (digital affinity profiling via proximity ligation, sequencing); 10 mM Tris-HCl pH 7.5, 50 mM NaCl, 1 mM DTT, 4% glycerol, room temperature, 30 min; GST-TFs on glutathione beads, 16-mer random dsDNA library, 0.1% formaldehyde crosslink after washing; high values mean tight binding
# FLI1 = molecular target: T1, FLI1 (Homo sapiens, UniProt Q01543 1-452); settings: protein: recombinant; tags: N-terminal GST; dsDNA, one strand shown
# T1 sequence: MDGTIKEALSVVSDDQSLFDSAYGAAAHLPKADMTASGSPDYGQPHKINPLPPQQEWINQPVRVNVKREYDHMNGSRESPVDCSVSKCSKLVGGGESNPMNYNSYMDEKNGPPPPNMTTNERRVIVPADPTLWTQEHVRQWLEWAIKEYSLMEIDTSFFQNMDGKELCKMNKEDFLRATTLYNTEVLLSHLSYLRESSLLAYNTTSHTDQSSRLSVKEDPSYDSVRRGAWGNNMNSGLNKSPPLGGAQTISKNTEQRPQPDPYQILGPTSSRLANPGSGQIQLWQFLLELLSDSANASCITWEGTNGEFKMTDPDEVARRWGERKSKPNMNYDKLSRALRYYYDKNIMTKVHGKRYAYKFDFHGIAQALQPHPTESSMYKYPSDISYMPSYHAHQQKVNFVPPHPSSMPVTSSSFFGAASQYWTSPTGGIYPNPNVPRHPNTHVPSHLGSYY
# Summary of the method: (§1)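 Binding signal is defined as a hexamer's read frequency for one factor over its frequency for the tag-only sample. To obtain reads, GST-fused human transcription factors were expressed in yeast, captured on glutathione beads, barcoded with DNA and pooled with that sample. Pools met 200 nmole of a 16-mer random double-stranded DNA library in Tris/NaCl/DTT/glycerol buffer for 30 min at room temperature before washing, 0.1% formaldehyde crosslinking, proximity ligation (BsaI/T4 ligase, 1 h, 37 °C), PCR and Illumina NextSeq500 sequencing.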
# ELK1 = molecular target: T2, ELK1 (Homo sapiens, UniProt P19419 1-428); settings: protein: recombinant; tags: N-terminal GST; dsDNA, one strand shown
# T2 sequence: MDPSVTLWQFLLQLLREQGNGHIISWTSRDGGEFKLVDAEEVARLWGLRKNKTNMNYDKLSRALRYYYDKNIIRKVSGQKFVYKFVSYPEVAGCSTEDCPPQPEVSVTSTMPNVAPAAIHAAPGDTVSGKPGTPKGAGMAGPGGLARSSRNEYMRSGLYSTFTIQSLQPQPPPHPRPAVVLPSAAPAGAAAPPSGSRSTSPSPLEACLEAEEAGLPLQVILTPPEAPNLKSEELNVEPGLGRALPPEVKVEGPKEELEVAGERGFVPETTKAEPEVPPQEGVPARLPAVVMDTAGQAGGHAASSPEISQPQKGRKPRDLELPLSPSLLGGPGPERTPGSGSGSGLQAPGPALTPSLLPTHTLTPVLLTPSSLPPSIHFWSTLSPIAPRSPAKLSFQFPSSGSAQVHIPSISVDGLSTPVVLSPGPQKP
# Summary of the method: as §1
# GABPA = molecular target: T3, GABPA (Homo sapiens, UniProt Q06546 1-454); settings: protein: recombinant; tags: N-terminal GST; dsDNA, one strand shown
# T3 sequence: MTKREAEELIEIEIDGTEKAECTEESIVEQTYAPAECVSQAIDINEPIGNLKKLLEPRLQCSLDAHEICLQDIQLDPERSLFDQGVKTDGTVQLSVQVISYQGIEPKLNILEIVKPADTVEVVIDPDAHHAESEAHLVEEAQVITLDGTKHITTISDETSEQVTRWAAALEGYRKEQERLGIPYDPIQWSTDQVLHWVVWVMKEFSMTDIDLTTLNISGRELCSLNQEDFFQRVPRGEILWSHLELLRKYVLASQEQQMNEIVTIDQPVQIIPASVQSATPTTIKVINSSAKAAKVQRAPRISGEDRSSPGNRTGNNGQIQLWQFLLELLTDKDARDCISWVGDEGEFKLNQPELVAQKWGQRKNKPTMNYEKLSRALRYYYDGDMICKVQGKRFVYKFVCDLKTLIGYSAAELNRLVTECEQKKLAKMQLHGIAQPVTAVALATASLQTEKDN
# Summary of the method: as §1
# ERG = molecular target: T4, ERG (Homo sapiens, UniProt P11308 1-479); settings: protein: recombinant; tags: N-terminal GST; dsDNA, one strand shown
# T4 sequence: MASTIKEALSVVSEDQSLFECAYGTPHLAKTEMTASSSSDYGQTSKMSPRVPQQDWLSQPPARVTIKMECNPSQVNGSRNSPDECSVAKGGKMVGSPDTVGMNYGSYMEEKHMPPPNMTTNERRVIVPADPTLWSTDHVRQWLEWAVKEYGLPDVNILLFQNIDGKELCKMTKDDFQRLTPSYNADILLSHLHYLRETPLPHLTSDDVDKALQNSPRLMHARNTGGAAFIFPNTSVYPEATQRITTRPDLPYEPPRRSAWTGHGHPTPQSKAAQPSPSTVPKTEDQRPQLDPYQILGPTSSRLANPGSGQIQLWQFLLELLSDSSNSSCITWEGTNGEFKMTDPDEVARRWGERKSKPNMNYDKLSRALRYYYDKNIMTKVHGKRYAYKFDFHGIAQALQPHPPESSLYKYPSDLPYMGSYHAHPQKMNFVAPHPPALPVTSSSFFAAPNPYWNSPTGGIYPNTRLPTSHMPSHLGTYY
# Summary of the method: as §1
# ELF1 = ELF1 (Homo sapiens, UniProt P32519 1-619); settings: protein: recombinant; tags: N-terminal GST; dsDNA, one strand shown
# Chain of ELF1 (P32519 whole entry): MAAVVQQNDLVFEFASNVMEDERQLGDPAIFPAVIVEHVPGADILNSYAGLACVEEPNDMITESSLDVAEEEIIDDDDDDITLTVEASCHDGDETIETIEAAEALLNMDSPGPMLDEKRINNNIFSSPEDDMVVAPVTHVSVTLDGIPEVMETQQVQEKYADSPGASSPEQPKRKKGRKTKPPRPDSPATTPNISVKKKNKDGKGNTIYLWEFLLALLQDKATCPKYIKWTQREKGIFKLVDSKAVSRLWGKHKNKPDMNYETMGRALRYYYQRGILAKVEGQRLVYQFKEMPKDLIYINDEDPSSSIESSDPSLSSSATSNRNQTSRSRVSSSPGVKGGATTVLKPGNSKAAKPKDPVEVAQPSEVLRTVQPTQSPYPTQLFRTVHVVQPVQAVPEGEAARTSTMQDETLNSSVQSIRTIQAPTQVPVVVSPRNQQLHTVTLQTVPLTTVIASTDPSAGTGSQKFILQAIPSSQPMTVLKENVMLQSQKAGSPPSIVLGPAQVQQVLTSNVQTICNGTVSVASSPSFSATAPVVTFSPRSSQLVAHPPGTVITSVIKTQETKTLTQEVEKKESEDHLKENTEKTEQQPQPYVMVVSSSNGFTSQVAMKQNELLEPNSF
# Summary of the method: as §1
# EHF = molecular target: T5, EHF (Homo sapiens, UniProt Q9NZC4 1-300); settings: protein: recombinant; tags: N-terminal GST; dsDNA, one strand shown
# T5 sequence: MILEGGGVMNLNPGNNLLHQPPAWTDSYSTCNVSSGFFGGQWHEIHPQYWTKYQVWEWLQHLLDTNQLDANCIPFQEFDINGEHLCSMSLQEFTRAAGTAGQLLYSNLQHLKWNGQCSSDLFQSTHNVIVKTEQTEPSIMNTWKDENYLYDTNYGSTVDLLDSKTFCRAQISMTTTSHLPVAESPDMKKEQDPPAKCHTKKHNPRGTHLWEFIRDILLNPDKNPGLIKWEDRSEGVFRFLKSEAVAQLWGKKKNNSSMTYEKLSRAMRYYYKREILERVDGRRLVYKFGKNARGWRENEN
# Summary of the method: as §1
# SPI1 = SPI1 (Homo sapiens, UniProt P17947 1-270); settings: protein: recombinant; tags: N-terminal GST; dsDNA, one strand shown
# Summary of the method: as §1
# SPIB = SPIB (Homo sapiens, UniProt Q01892 1-262); settings: protein: recombinant; tags: N-terminal GST; dsDNA, one strand shown
# Chain of SPIB (Q01892 whole entry): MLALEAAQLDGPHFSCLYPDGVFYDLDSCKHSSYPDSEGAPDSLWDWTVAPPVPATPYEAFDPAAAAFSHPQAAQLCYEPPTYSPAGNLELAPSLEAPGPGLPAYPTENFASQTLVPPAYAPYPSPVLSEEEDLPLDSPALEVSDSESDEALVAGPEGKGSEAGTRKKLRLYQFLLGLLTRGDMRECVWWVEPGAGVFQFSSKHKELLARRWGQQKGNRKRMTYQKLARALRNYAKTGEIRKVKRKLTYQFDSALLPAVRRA
# Summary of the method: as §1
# ELK3 = molecular target: T6, ELK3 (Homo sapiens, UniProt P41970 1-407); settings: protein: recombinant; tags: N-terminal GST; dsDNA, one strand shown
# T6 sequence: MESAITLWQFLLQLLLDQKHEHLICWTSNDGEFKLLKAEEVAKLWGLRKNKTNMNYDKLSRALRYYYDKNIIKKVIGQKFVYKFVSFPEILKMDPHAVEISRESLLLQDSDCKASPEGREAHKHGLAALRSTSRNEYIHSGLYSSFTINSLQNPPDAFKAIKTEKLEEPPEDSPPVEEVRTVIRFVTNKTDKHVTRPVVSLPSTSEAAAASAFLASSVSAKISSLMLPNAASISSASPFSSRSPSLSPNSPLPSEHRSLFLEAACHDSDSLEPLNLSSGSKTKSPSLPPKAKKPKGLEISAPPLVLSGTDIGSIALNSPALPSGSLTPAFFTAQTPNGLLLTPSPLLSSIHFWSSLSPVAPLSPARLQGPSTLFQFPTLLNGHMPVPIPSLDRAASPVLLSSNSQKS
# Summary of the method: as §1
# FEV = molecular target: T7, FEV (Homo sapiens, UniProt Q99581 1-238); settings: protein: recombinant; tags: N-terminal GST; dsDNA, one strand shown
# T7 sequence: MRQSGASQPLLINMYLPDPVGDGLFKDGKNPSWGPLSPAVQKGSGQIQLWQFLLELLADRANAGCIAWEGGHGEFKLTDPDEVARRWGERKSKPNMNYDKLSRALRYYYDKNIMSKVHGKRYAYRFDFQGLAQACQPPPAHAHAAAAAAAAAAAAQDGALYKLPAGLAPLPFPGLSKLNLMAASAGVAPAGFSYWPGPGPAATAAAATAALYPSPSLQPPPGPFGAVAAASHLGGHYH
# Summary of the method: as §1
# ETV5 = ETV5 (Homo sapiens, UniProt P41161 1-510); settings: protein: recombinant; tags: N-terminal GST; dsDNA, one strand shown
# Chain of ETV5 (P41161 whole entry): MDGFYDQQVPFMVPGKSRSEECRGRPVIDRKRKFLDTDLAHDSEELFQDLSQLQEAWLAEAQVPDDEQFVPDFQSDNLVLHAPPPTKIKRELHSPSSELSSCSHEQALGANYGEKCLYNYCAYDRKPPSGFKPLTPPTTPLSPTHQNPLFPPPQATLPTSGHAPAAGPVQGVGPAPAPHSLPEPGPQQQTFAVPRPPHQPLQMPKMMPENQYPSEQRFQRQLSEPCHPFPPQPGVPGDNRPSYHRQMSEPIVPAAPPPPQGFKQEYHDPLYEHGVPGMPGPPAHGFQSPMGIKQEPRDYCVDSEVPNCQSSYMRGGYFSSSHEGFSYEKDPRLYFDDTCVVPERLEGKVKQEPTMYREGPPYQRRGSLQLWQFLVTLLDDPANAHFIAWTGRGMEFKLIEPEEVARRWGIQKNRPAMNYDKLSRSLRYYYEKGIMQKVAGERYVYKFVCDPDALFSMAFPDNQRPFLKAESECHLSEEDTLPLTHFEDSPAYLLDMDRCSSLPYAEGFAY
# Summary of the method: as §1
# HSF1 = HSF1 (Homo sapiens, UniProt Q00613 1-529); settings: protein: recombinant; tags: N-terminal GST; chain copies: 3; dsDNA, one strand shown
# Chain of HSF1 (Q00613 whole entry): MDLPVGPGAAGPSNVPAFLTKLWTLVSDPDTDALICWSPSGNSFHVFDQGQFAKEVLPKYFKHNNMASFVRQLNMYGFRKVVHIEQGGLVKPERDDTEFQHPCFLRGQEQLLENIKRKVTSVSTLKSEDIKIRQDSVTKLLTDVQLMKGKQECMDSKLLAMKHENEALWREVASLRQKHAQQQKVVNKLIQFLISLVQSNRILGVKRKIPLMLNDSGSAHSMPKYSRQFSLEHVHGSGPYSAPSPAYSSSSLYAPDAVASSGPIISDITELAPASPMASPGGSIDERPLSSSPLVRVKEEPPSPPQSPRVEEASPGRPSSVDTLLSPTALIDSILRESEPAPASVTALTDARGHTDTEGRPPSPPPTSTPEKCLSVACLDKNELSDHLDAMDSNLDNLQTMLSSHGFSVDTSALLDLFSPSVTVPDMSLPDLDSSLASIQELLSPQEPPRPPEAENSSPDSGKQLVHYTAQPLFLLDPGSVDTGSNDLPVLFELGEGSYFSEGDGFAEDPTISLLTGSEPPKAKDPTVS
# Summary of the method: as §1
# SPIC = molecular target: T8, SPIC (Homo sapiens, UniProt Q8N5J4 1-248); settings: protein: recombinant; tags: N-terminal GST; dsDNA, one strand shown
# T8 sequence: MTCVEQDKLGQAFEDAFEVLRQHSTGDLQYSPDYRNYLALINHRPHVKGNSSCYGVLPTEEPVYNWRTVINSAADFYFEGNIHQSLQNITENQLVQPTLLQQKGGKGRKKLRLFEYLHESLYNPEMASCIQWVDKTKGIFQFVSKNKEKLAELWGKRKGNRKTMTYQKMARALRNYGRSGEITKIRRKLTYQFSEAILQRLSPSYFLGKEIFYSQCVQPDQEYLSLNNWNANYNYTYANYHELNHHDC
# Summary of the method: as §1
# ELF4 = ELF4 (Homo sapiens, UniProt Q99607 1-663); settings: protein: recombinant; tags: N-terminal GST; dsDNA, one strand shown
# Chain of ELF4 (Q99607 whole entry): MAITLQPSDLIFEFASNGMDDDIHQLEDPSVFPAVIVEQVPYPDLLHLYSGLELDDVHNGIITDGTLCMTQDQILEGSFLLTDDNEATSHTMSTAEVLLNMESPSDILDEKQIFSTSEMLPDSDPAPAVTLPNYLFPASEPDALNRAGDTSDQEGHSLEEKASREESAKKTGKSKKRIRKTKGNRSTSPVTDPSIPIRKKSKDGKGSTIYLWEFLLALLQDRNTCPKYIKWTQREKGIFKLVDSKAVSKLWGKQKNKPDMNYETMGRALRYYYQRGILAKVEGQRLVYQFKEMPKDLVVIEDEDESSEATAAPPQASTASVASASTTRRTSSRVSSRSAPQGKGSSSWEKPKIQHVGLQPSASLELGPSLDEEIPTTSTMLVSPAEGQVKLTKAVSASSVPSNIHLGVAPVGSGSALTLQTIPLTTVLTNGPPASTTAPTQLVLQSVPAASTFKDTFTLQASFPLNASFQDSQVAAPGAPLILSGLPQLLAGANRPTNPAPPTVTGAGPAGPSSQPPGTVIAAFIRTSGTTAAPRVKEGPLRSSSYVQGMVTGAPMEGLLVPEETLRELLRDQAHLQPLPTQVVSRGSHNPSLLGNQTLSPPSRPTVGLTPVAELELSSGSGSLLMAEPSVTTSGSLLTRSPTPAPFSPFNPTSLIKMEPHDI
# Summary of the method: as §1
# ELK4 = molecular target: T9, ELK4 (Homo sapiens, UniProt P28324-2 1-405); settings: protein: recombinant; tags: N-terminal GST; dsDNA, one strand shown
# T9 sequence: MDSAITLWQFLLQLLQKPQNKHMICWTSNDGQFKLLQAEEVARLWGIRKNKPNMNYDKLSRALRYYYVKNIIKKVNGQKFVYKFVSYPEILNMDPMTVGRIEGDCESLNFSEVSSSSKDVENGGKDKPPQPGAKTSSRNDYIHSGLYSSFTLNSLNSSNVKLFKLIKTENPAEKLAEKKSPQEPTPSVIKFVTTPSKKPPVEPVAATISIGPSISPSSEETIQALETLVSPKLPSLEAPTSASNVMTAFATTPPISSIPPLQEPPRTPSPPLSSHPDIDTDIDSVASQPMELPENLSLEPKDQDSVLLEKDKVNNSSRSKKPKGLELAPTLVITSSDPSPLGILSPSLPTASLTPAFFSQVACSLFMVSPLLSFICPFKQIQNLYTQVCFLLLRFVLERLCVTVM
# Summary of the method: as §1
# ETV2 = molecular target: T10, ETV2 (Homo sapiens, UniProt O00321 1-342); settings: protein: recombinant; tags: N-terminal GST; dsDNA, one strand shown
# T10 sequence: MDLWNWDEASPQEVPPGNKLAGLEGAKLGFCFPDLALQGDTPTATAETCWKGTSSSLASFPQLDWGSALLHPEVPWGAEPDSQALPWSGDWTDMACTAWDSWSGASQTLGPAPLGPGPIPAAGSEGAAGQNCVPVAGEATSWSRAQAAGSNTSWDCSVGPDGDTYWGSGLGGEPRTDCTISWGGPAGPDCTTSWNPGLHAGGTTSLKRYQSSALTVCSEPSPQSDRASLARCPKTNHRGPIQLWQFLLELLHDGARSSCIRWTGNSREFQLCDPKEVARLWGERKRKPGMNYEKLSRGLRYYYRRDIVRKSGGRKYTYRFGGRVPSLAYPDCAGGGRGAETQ
# Summary of the method: as §1
# ELF3 = molecular target: T11, ELF3 (Homo sapiens, UniProt P78545 1-371); settings: protein: recombinant; tags: N-terminal GST; dsDNA, one strand shown
# T11 sequence: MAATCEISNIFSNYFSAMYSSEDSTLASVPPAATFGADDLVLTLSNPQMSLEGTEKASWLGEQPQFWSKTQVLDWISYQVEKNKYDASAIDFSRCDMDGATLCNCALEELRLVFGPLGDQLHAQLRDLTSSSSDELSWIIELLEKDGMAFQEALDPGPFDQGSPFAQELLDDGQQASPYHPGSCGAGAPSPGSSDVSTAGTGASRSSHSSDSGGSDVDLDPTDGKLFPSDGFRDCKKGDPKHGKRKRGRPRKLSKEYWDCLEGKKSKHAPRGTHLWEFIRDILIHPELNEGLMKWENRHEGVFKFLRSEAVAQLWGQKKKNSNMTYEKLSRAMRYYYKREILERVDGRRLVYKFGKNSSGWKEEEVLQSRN
# Summary of the method: as §1
# CRX = CRX (Homo sapiens, UniProt O43186 1-299); settings: protein: recombinant; tags: N-terminal GST; dsDNA, one strand shown
# Chain of CRX (O43186 whole entry): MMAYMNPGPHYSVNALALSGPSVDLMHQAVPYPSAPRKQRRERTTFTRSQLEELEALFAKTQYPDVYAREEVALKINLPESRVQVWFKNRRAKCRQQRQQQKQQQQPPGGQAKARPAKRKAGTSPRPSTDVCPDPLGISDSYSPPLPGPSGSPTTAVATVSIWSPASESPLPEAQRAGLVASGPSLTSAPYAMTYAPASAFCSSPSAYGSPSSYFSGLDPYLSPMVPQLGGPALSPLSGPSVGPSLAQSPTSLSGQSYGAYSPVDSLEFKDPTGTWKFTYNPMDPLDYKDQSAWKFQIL
# Summary of the method: as §1
# ETV1 = ETV1 (Homo sapiens, UniProt P50549 1-477); settings: protein: recombinant; tags: N-terminal GST; dsDNA, one strand shown
# Chain of ETV1 (P50549 whole entry): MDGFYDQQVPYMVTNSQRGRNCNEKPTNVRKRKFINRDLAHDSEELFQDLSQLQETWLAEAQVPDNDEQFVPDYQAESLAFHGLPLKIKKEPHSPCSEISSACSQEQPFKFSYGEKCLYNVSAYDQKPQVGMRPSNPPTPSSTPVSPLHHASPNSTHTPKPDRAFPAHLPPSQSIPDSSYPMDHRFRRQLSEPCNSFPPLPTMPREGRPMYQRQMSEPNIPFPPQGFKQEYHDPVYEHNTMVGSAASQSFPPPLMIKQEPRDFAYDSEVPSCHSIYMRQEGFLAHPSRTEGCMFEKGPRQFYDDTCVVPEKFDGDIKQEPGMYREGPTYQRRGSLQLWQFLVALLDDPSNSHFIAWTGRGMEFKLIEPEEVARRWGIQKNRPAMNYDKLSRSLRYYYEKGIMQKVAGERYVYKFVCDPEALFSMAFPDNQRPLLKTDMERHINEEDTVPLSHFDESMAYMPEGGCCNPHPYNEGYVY
# Summary of the method: as §1
sequence,measurement,setting,value
CTGCTC,binding signal,FLI1,"1.32 fold enrichment (6-mer frequency, TF over GST control)"
same,binding signal,ELK1,"1.37 fold enrichment (6-mer frequency, TF over GST control)"
same,binding signal,GABPA,"1.18 fold enrichment (6-mer frequency, TF over GST control)"
same,binding signal,ERG,"1.28 fold enrichment (6-mer frequency, TF over GST control)"
same,binding signal,ELF1,"1.34 fold enrichment (6-mer frequency, TF over GST control)"
same,binding signal,EHF,"1.27 fold enrichment (6-mer frequency, TF over GST control)"
same,binding signal,SPI1,"1.29 fold enrichment (6-mer frequency, TF over GST control)"
same,binding signal,SPIB,"1.39 fold enrichment (6-mer frequency, TF over GST control)"
same,binding signal,ELK3,"1.3 fold enrichment (6-mer frequency, TF over GST control)"
same,binding signal,FEV,"1.31 fold enrichment (6-mer frequency, TF over GST control)"
same,binding signal,ETV5,"1.26 fold enrichment (6-mer frequency, TF over GST control)"
same,binding signal,HSF1,"1.17 fold enrichment (6-mer frequency, TF over GST control)"
same,binding signal,SPIC,"1.39 fold enrichment (6-mer frequency, TF over GST control)"
same,binding signal,ELF4,"1.29 fold enrichment (6-mer frequency, TF over GST control)"
same,binding signal,ELK4,"1.45 fold enrichment (6-mer frequency, TF over GST control)"
same,binding signal,ETV2,"1.35 fold enrichment (6-mer frequency, TF over GST control)"
same,binding signal,ELF3,"1.18 fold enrichment (6-mer frequency, TF over GST control)"
same,binding signal,CRX,"1.22 fold enrichment (6-mer frequency, TF over GST control)"
same,binding signal,ETV1,"1.21 fold enrichment (6-mer frequency, TF over GST control)"
